The source made the active and inactive calls. The calls were made as follows, unless noted: active = hit-call score of the fitted dose curve at least 0.9, where 1 is the maximum; inactive = score below 0.9.
How the values were obtained:
[1] = read-out: Protein phosphatase 2A (PPP2R4), PTPA (gene 5524); experiment: LTEA_HepaRG_PPP2R4: Life Technologies and Expression Analysis (LTEA) Assay for Protein phosphatase 2A (PPP2R4) using HepaRG (AID 2283522); conditions: mRNA level, 48 h; actives raise or lower the signal
Procedure, shortened: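 Using HepaRG cultures maintained in 0.5% DMSO, chemicals are tested 48 h at up to 100 uM in duplicate. Induction or suppression of PPP2R4 mRNA, measured by qRT-PCR, is fitted bidirectionally against the vehicle baseline.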

[2] = read-out: Phosphatase and tensin (PTEN), PTEN (gene 5728); experiment: LTEA_HepaRG_PTEN: Life Technologies and Expression Analysis (LTEA) Assay for Phosphatase and tensin (PTEN) using HepaRG (AID 2283523); conditions: mRNA level, 48 h; actives raise or lower the signal
Procedure, shortened: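 HepaRG, 48 h exposure, 8-pt half-log series from 100 uM top, 0.5% DMSO vehicle, duplicates. Readout: Fluidigm qRT-PCR of PTEN transcript; housekeeping normalization (ACTB, GAPDH, POLR2A). Gain or loss fitted relative to DMSO baseline.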

[3] = read-out: solute carrier (SLC22A1), SLC22A1 (gene 6580); experiment: LTEA_HepaRG_SLC22A1: Life Technologies and Expression Analysis (LTEA) Assay for solute carrier (SLC22A1) using HepaRG (AID 2283524); conditions: mRNA level, 48 h; actives raise or lower the signal;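 as to AC50: differentiated human HepaRG liver cells in serum-free induction medium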
Procedure, shortened: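 qRT-PCR readout (TaqMan, Fluidigm arrays) of SLC22A1 transcript, normalized to three housekeeping genes; bidirectional curve fit relative to 0.5% DMSO vehicle. Differentiated human HepaRG cells, 48 h chemical exposure, top concentration 100 uM, half-log steps, eight points.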

[4] = read-out: Pyruvate Dehydrogenase Kinase 4 (PDK4), PDK4 (gene 5166); experiment: LTEA_HepaRG_PDK4: Life Technologies and Expression Analysis (LTEA) Assay for Pyruvate Dehydrogenase Kinase 4 (PDK4) using HepaRG (AID 2283525); conditions: mRNA level, 48 h; actives raise or lower the signal
Procedure, shortened: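 HepaRG (human liver line), 48 h chemical exposure, 8-pt half-log CRC top 100 uM, 0.5% DMSO vehicle, duplicates. Readout: TaqMan qRT-PCR of PDK4 mRNA, housekeeping-normalized; gain/loss fit relative to DMSO baseline.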

[5] = read-out: NAD(P)H dehydrogenase [quinone] 1 (NQO1), NQO1 (gene 1728); experiment: LTEA_HepaRG_NQO1: Life Technologies and Expression Analysis (LTEA) Assay for NAD(P)H dehydrogenase [quinone] 1 (NQO1) using HepaRG (AID 2283526); conditions: mRNA level, 48 h; actives raise or lower the signal
Procedure, shortened: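 In this assay, gene expression is read by qRT-PCR after 48 h exposure of HepaRG cells to eight concentrations (max 100 uM, half-log) in 0.5% DMSO. Each chemical runs in duplicate, and activity is scored relative to vehicle.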

[6] = read-out: Nuclear factor erythroid 2-related factor 2 (Homo sapiens) (UniProt Q16236); experiment: LTEA_HepaRG_NFE2L2: Life Technologies and Expression Analysis (LTEA) Assay for Nuclear factor erythroid 2-related factor 2 (NFE2L2) Transcription Factor using HepaRG (AID 2283527); conditions: mRNA level, 48 h; actives raise or lower the signal;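 as to outcome: TaqMan qRT-PCR transcript level normalised to ACTB GAPDH and POLR2A housekeeping genes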
Procedure, shortened: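 HepaRG, 48 h dosing, 8-pt half-log series from 100 uM in 0.5% DMSO, duplicates. Read-out: NFE2L2 mRNA by qRT-PCR (ACTB/GAPDH/POLR2A normalization). Bidirectional curve fit vs DMSO baseline.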

[7] = read-out: succinate dehydrogenase complex iron sulfur subunit B (SDHB), SDHB (gene 6390); experiment: LTEA_HepaRG_SDHB: Life Technologies and Expression Analysis (LTEA) Assay for succinate dehydrogenase complex iron sulfur subunit B (SDHB) using HepaRG (AID 2283528); conditions: mRNA level, 48 h; actives raise or lower the signal
Procedure, shortened: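 A human HepaRG culture in serum-free induction medium received test chemicals for 48 h over an eight-point range capped at 100 uM. SDHB expression change was quantified by qRT-PCR.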

[8] = read-out: Signal transducer and activator of transcription 3 (Homo sapiens) (UniProt P40763); experiment: LTEA_HepaRG_STAT3: Life Technologies and Expression Analysis (LTEA) Assay for Signal transducer and activator of transcription (STAT3) using HepaRG (AID 2283529); conditions: mRNA level, 48 h; actives raise or lower the signal
Procedure, shortened: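 HepaRG, 48 h exposure, 8-pt half-log series (top 100 uM), 0.5% DMSO vehicle, duplicates. Readout: STAT3 transcript by Fluidigm qRT-PCR, housekeeping-normalized; bidirectional fit vs DMSO baseline.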

[9] = read-out: solute carrier (SLCO1B1), SLCO1B1 (gene 10599); experiment: LTEA_HepaRG_SLCO1B1: Life Technologies and Expression Analysis (LTEA) Assay for solute carrier (SLCO1B1) using HepaRG (AID 2283530); conditions: mRNA level, 48 h; actives raise or lower the signal
Procedure, shortened: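 HepaRG, serum-free induction medium, 48 h dosing, 8-pt half-log from 100 uM, 0.5% DMSO vehicle, duplicates. Readout: SLCO1B1 mRNA, qRT-PCR, ACTB/GAPDH/POLR2A normalization; up or down fit vs DMSO.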

[10] = read-out: sulfotransferase 2A1 (SULT2A1), SULT2A1 (gene 6822); experiment: LTEA_HepaRG_SULT2A1: Life Technologies and Expression Analysis (LTEA) Assay for sulfotransferase 2A1 (SULT2A1) using HepaRG (AID 2283531); conditions: mRNA level, 48 h; actives raise or lower the signal
Procedure, shortened: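 Transcript levels of SULT2A1, quantified by qRT-PCR and normalized to three housekeeping genes, serve as the readout. Human HepaRG cultures receive test chemicals for 48 h at up to 100 uM in half-log steps, with 0.5% DMSO vehicle.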

[11] = read-out: Transforming Growth Factor (TGFA), TGFA (gene 7039); experiment: LTEA_HepaRG_TGFA: Life Technologies and Expression Analysis (LTEA) Assay for Transforming Growth Factor (TGFA) using HepaRG (AID 2283532); conditions: mRNA level, 48 h; actives raise or lower the signal
Procedure, shortened: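 qRT-PCR read-out of TGFA transcript, normalized to three housekeeping genes, fitted bidirectionally against 0.5% DMSO baseline. Human HepaRG cultures received chemicals for 48 h at eight half-log concentrations, top 100 uM.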

TIMP1, TIMP1 (gene 7076) = experiment: LTEA_HepaRG_TIMP1: Life Technologies and Expression Analysis (LTEA) Assay for TIMP1 using HepaRG (AID 2283534); conditions: mRNA level, 48 h; actives raise or lower the signal
Procedure, shortened: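 Readout is TIMP1 mRNA level measured by qRT-PCR and normalized to three housekeeping genes. Human HepaRG cells were treated for 48 h in duplicate at eight concentrations up to 100 uM (0.5% DMSO); gain or loss fitted against DMSO.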

[12] = read-out: Tumor necrosis factor receptor 1 (TNFRSF1A), TNFRSF1A (gene 7132); experiment: LTEA_HepaRG_TNFRSF1A: Life Technologies and Expression Analysis (LTEA) Assay for Tumor necrosis factor receptor 1 (TNFRSF1A) using HepaRG (AID 2283535); conditions: mRNA level, 48 h; actives raise or lower the signal
Procedure, shortened: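 Read-out is TNFRSF1A transcript level by TaqMan qRT-PCR, normalized to three housekeeping genes, scored as gain or loss of signal versus 0.5% DMSO. Human HepaRG cells received test chemicals for 48 h at up to 100 uM (half-log series).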

[13] = read-out: Cellular tumor antigen p53 (Homo sapiens) (UniProt P04637); experiment: LTEA_HepaRG_TP53: Life Technologies and Expression Analysis (LTEA) Assay for Tumor Protein P53 (TP53) using HepaRG (AID 2283537); conditions: mRNA level, 48 h; actives raise or lower the signal
Procedure, shortened: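 Gain or loss of TP53 mRNA signal is scored relative to 0.5% DMSO after 48 h chemical treatment of HepaRG liver cells, tested in duplicate at eight half-log concentrations up to 100 uM.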

[14] = read-out: UDP glucuronosyltransferase (UGT1A1), UGT1A1 (gene 54658); experiment: LTEA_HepaRG_UGT1A1: Life Technologies and Expression Analysis (LTEA) Assay for UDP glucuronosyltransferase (UGT1A1) using HepaRG (AID 2283538); conditions: mRNA level, 48 h; actives raise or lower the signal
Procedure, shortened: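 mRNA induction or loss of UGT1A1, by TaqMan qRT-PCR, in duplicate HepaRG wells after 48 h exposure to half-log dilutions topping at 100 uM; DMSO (0.5%) served as baseline.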

[15] = read-out: UDP glucuronosyltransferase (UGT1A6), UGT1A6 (gene 54578); experiment: LTEA_HepaRG_UGT1A6: Life Technologies and Expression Analysis (LTEA) Assay for UDP glucuronosyltransferase (UGT1A6) using HepaRG (AID 2283539); conditions: mRNA level, 48 h; actives raise or lower the signal
Procedure, shortened: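 HepaRG, 48 h post-plating switch to serum-free induction medium; chemical 48 h, 100 uM top, half-log x8, duplicate, 0.5% DMSO. Phenobarbital 1mM induction control. UGT1A6 mRNA by TaqMan qRT-PCR; gain/loss fit vs DMSO.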

[16] = read-out: X-box binding protein 1 (XBP1), XBP1 (gene 7494); experiment: LTEA_HepaRG_XBP1: Life Technologies and Expression Analysis (LTEA) Assay for X-box binding protein 1 (XBP1) using HepaRG (AID 2283540); conditions: mRNA level, 48 h; actives raise or lower the signal
Procedure, shortened: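 Transcript levels of XBP1, measured by qRT-PCR and normalised to three housekeeping genes, were fitted bidirectionally relative to 0.5% DMSO controls. Human HepaRG cells received eight-point half-log dilutions from 100 uM for 48 h.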

[17] = LTEA_HepaRG_LDH_cytotoxicity: Cytotoxicity Assessment in the Life Technologies and Expression Analysis (LTEA) Assay (AID 2283563; active = hit-call score of the fitted dose curve at least 0.9, where 1 is the maximum;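 as to AC50: LDH activity released into spent culture medium as a marker of cell death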)
Procedure, shortened: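 Cells were thawed and plated for 48 h. Medium was then replaced with serum-free induction medium. Chemicals (8 half-log points, maximum 100 uM, 0.5% DMSO) were added in duplicate for 48 h, after which spent medium was assayed for LDH.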

[18] = read-out: Thyroid Hormone Responsive (THRSP), THRSP (gene 7069); experiment: LTEA_HepaRG_THRSP: Life Technologies and Expression Analysis (LTEA) Assay for Thyroid Hormone Responsive (THRSP) using HepaRG (AID 2283536); conditions: mRNA level, 48 h; actives raise or lower the signal
Procedure, shortened: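 qRT-PCR read-out (Fluidigm TaqMan), housekeeping-normalized (ACTB/GAPDH/POLR2A). HepaRG, 48 h chemical exposure, 8-pt half-log series from 100 uM in 0.5% DMSO, duplicates. Bidirectional curve fit vs 0.5% DMSO baseline.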

Cellular tumor antigen p53 (Homo sapiens), sequence (P04637 whole entry, looked up): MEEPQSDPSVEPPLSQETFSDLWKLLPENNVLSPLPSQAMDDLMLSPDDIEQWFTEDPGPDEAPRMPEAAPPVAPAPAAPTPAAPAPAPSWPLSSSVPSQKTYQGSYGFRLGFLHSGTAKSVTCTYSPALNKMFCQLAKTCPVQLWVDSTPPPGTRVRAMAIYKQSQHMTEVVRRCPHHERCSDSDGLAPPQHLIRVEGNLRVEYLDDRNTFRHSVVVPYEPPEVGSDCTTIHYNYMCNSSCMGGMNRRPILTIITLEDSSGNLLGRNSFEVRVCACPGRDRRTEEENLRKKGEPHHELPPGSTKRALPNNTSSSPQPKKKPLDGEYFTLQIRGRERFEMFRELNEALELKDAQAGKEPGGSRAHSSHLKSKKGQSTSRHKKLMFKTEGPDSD
Nuclear factor erythroid 2-related factor 2 (Homo sapiens), sequence (Q16236 whole entry, looked up): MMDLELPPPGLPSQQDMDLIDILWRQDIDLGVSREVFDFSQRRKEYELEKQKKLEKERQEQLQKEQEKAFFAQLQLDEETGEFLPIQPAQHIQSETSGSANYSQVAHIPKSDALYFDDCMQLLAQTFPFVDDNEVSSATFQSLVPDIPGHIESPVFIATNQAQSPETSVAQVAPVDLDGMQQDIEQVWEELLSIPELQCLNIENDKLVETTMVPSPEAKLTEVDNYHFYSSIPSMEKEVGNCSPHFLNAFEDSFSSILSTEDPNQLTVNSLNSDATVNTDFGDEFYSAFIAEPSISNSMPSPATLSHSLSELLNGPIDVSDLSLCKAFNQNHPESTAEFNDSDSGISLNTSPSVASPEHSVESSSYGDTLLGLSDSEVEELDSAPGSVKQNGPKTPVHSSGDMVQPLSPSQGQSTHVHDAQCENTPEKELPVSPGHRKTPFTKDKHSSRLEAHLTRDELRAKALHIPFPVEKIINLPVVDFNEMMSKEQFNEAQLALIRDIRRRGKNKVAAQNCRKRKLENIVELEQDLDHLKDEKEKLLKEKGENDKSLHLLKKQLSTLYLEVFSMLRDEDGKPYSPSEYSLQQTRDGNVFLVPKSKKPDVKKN
Signal transducer and activator of transcription 3 (Homo sapiens), sequence (P40763 whole entry, looked up): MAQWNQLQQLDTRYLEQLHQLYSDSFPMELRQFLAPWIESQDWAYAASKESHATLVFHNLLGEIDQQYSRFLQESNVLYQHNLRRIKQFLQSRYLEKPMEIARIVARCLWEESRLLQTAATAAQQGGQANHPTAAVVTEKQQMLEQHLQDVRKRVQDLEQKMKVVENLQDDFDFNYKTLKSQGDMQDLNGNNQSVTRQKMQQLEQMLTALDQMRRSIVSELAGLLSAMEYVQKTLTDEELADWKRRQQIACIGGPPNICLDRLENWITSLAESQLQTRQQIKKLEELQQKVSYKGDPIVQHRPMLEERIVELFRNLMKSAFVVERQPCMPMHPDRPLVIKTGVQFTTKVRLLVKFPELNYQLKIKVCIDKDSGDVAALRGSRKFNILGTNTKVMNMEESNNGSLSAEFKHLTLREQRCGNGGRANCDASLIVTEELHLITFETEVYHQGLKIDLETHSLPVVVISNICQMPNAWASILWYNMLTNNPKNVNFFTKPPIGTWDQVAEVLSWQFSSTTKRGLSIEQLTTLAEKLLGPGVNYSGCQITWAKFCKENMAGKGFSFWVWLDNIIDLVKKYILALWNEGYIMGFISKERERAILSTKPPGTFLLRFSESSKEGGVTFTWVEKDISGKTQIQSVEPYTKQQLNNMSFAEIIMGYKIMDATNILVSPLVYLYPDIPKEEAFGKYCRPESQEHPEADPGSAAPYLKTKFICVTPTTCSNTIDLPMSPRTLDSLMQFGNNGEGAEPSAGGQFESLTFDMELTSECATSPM

## CCN(Cc1cccnc1)C(=O)c1cccc(Cl)c1[C@]1(C)C(=O)N(Cc2ccc(OC)cc2OC)c2ccc(Cl)cc21
[1]
  AC50: 10.8 µM (active)
[2]
  outcome: inactive
[3]
  AC50: 21.7 µM (active)
[4]
  AC50: 22.3 µM (active)
[5]
  outcome: inactive
[6]
  AC50: 16 µM (active)
[7]
  outcome: inactive
[8]
  outcome: inactive
[9]
  AC50: 22.2 µM (active)
[10]
  AC50: 25.3 µM (active)
[11]
  AC50: 13.6 µM (active)
TIMP1, TIMP1 (gene 7076)
  outcome: inactive
[12]
  outcome: inactive
[13]
  AC50: 11.6 µM (active)
[14]
  AC50: 25.2 µM (active)
[15]
  AC50: 16.7 µM (active)
[16]
  AC50: 24.6 µM (active)
[17]
  AC50: 25.5 µM (active)

## CCCCCCCCCC(=O)O
[1]
  outcome: inactive
[2]
  outcome: inactive
[3]
  outcome: inactive
[4]
  outcome: inactive
[5]
  outcome: inactive
[6]
  outcome: inactive
[7]
  outcome: inactive
[8]
  outcome: inactive
[9]
  outcome: inactive
[10]
  outcome: inactive
[11]
  outcome: inactive
TIMP1, TIMP1 (gene 7076)
  outcome: inactive
[12]
  outcome: inactive
[18]
  outcome: inactive
[13]
  outcome: inactive
[15]
  outcome: inactive
[16]
  outcome: inactive
[17]
  outcome: inactive

## CCCCCCCC[Si](OCC)(OCC)OCC
[1]
  outcome: inactive
[2]
  outcome: inactive
[3]
  outcome: inactive
[4]
  outcome: inactive
[5]
  outcome: inactive
[6]
  outcome: inactive
[7]
  outcome: inactive
[8]
  outcome: inactive
[9]
  outcome: inactive
[10]
  outcome: inactive
[11]
  outcome: inactive
[12]
  outcome: inactive
[13]
  outcome: inactive
[14]
  outcome: inactive
[15]
  outcome: inactive
[16]
  outcome: inactive
[17]
  outcome: inactive
